Among all 50,000 compounds or so, about 800 (1.6%) showed an effect of 50% or more. The full list was thinned out, with strong results kept by preference.
Each compound was assayed against Bcl-2-like protein 10 (Homo sapiens) (UniProt Q9HD36) (assay: TR3 peptide-Bcl-B binding displacers, biochemical primary FP assay, phenotype converters (AID 1240;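 note: 0% = Bcl-B with tracer peptide and DMSO and 100% = tracer peptide lacking Bcl-B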)). Conditions: GST-Bcl-B / FITC-TR3 peptide fluorescence polarization; stronger effect = higher value; compound at 3.75 mg/L.
Chain of Bcl-2-like protein 10 (Homo sapiens) (Q9HD36 whole entry, looked up): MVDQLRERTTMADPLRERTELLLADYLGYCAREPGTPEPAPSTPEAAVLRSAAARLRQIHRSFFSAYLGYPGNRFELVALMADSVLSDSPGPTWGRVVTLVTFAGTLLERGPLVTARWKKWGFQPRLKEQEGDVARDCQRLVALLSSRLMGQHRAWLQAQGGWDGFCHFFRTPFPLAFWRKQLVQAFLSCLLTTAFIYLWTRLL

Structure (SMILES) | displacement [%]
COc1ccc(Cc2noc(COc3ccc(Cl)cc3)n2)cc1 | 2.7
CCOc1ccc(NC(=O)CC2S/C(=N\N=C\c3ccc(O)c(OC)c3)NC2=O)cc1 (configuration not stated) | 9.6
CC1=C(C(=O)OCC(F)(F)F)C(c2ccccc2)NC(=O)N1 (configuration not stated) | 7.2
COc1ccc(N2C(=O)NC(=O)/C(=C/c3ccc(I)o3)C2=O)cc1 | 3.6
COc1ccccc1-c1coc2cc(OC(=O)c3ccc(Cl)cc3Cl)ccc2c1=O | 63.9
COc1cc(/C=C2\SC(=S)N(CC(=O)O)C2=O)cc(OC)c1OC | -4
COc1cccc(OCCOc2c(Cl)cc(/C=c3\sc4nc5ccccc5n4c3=O)cc2OC)c1 | 92.6
CCOCCOC(=O)C1=C(C)NC2=C(C(=O)CC(C)(C)C2)C1c1cccc(Cl)c1Cl (configuration not stated) | 3.1
CC(=O)NC1=NC(=O)/C(=C\c2cccc([N+](=O)[O-])c2)S1 | -42.2
CN1C(=O)NC(=O)/C(=C/c2ccc(-c3ccc(Cl)cc3)o2)C1=O | 37
O=C(O)c1cccc(NC2=C(Cl)C(=O)N(c3ccc(Cl)cc3)C2=O)c1 | 32
O=C1OC(c2ccc(F)cc2)=N/C1=C\c1ccc2c(c1)OCO2 | 15.9
COc1ccccc1/C=C1\SC(=N)N(c2ccc(F)cc2)C1=O | -8.6
C=CCc1ccccc1OCCn1cc(/C=C2/SC(=S)N(CC)C2=O)c2ccccc21 | 11.6
Cc1ccsc1/C=C1\SC(=S)N(c2c(C)n(C)n(-c3ccccc3)c2=O)C1=O | 6.6
CCOc1ccc(Nc2cc(=O)n(C)c(=O)n2C)cc1 | -4.6
COC(C(=O)NNC(=O)c1cccc(Cl)c1)c1ccccc1 (configuration not stated) | -5.9
COC(=O)C1=C(C)N(c2ccc(Cl)cc2)/C(=C\c2ccc(OCC(=O)Nc3ccccc3OC)cc2)C1=O | 10.4
CC1CN(C(=O)c2ccccc2C(=O)c2ncc[nH]2)CC(C)O1 (configuration not stated) | -0.9
CCOc1c(I)cc(/C=C2\C(=O)ON=C2c2ccccc2)cc1OC | 3.5
O=C1/C(=C/c2cccc(Br)c2)SC(=S)N1Cc1ccco1 | 3.6
O=C1NC(=Nc2cccnc2)S/C1=C\c1ccc(Br)cc1 | 12.1

Structure (SMILES) | displacement [%]
Cc1ccc2nc(-c3ccc(C)c(NC(=O)c4ccc5ccccc5c4)c3)oc2c1 | -11.3
CCOc1ccc(N2C(=O)NC(=O)/C(=C\c3ccc(N(CC)CC)cc3OC)C2=O)cc1 | 55.1
CC1CCc2c(sc(NC(=O)/C=C/c3ccc4c(c3)OCO4)c2C(N)=O)C1 (configuration not stated) | 144
COn1c(=O)c(-c2ccccc2)[n+]([O-])c2ccccc21 | 15.9
CCC1S/C(=N\N=C\c2cccc3ccccc23)NC1=O (configuration not stated) | 127
CCOC(=O)c1c(NC(=O)c2cccc(Cl)c2)sc(C(=O)Nc2cccc(C(F)(F)F)c2)c1C | -3.3
O=C(Nc1ccccc1[N+](=O)[O-])c1c(-c2cnc3ccccc3c2C(=O)Nc2ccccc2[N+](=O)[O-])cnc2ccccc12 | -1.5
Cc1nc(C)c(/C(O)=C/c2nc3ccc([N+](=O)[O-])cc3oc2=O)s1 | -12
CCc1ccc2oc(-c3ccc(C)c(NC(=O)c4cc(OC)cc(OC)c4)c3)nc2c1 | 13.4
CC1(C)CC(=O)C(Sc2ccc([N+](=O)[O-])cc2)=C(O)C1 | 17
CN1CCN(CCCOc2ccc(Br)cc2)CC1 | -8.4
O=C1OC(Nc2ncccn2)(c2ccccc2)c2ccccc21 (configuration not stated) | -7.3
CCc1cccc(C)c1NC1C=CS(=O)(=O)C1 (configuration not stated) | 52.3
O=C(O)CCN1C(=O)/C(=C/c2ccc(-c3ccc([N+](=O)[O-])cc3)o2)SC1=S | -59.7
COc1ccccc1C(=O)N1CCN(Cc2ccccc2[N+](=O)[O-])CC1 | 1.5
CCC12C(=O)C(CC)(C(c3ccccc3)=C1c1ccccc1)C1C(=O)N(c3ccccc3[N+](=O)[O-])C(=O)C12 (configuration not stated) | 2
Cn1c(CNc2ccccc2)nc2ccccc21 | -1.3
COCCc1nnc(NC(=O)Cc2ccccc2)s1 | 1.2
O=C1S/C(=C\c2ccc(Br)cc2)C(=O)N1c1ccc(Cl)cc1 | -3.3
COc1ccc(Br)cc1Cn1c(=O)[nH]c2cc(C(F)(F)F)ccc21 | -5.6
Cc1cccc(NC(=O)C2C(c3ccccc3)=C2c2ccccc2)c1C | 5.5
Cc1ccc(-c2nc3cc(Cl)ccc3o2)cc1NC(=O)c1ccc2c(c1)OCCO2 | 102

Structure (SMILES) | displacement [%]
COc1ccccc1OCCOc1ccc(/C=C2/SC(=S)N(C)C2=O)cc1 | 3.9
CCSc1nnc2c(n1)OC(c1ccc(C(=O)O)cc1)Nc1ccccc1-2 (configuration not stated) | 9.9
COc1ccccc1CC1S/C(=N\N=C\c2cccc([N+](=O)[O-])c2)NC1=O (configuration not stated) | 12.9
CCN(CC)CCSc1nc(O)c(C2CCCCC2)c(=O)[nH]1 | -6.4
CCCOc1ccc(Br)cc1/C=C(/C#N)c1nc2ccc(C)cc2[nH]1 | 69.3
O=c1oc2cc(OCc3ccc(F)cc3)ccc2cc1-c1nc2ccccc2s1 | 52.5
COc1ccc(N2C(=O)/C(=C/c3cn(-c4ccccc4)nc3-c3cccs3)SC2=S)cc1 | 0.4
Cc1ccc(N2C(=O)/C(=C/c3cc(C)n(C)c3C)C(=O)NC2=S)cc1 | 97
O=C(O)CSc1nnc2c(n1)[nH]c1ccccc12 | 3.1
O=C(CCCN1C(=O)/C(=C\c2cccs2)SC1=S)Nc1nc2ccccc2s1 | 12.7
COc1cc(/C=N\n2nnnc2N)ccc1OCc1ccc(F)cc1 | 10.6
O=C(NCCC(c1ccccc1)c1ccccc1)C(F)(F)F | -1.5
CCOc1ccc(/C=N\NC(=O)c2ccc(Br)cc2)c(O)c1 | 6.9
COc1ccccc1N1C(=O)c2cccc3c(N(C)C)ccc(c23)C1=O | 42.1
COc1ccccc1OCCn1cc(/C=C2/SC(=S)N(Cc3ccccc3)C2=O)c2ccccc21 | 112
Cc1ccsc1/C=C(\C#N)c1nc(-c2cc3cc(Br)ccc3oc2=O)cs1 | -10.8
COC(=O)c1cc(Nc2nc3ccccc3nc2NS(=O)(=O)c2ccccc2)ccc1Cl | 158
O=C1C(Cl)=C(N2CCOCC2)C(=O)C(Cl)=C1/C=C/N1CCOCC1 | 24.3
O=c1c2c3c(sc2[nH]c(=S)n1-c1ccccc1)-c1ccccc1CC3 | 102
CCO/C=N/C1=C(C#N)C(c2ccccc2)C2=C(CC(C)(C)CC2=O)O1 (configuration not stated) | 4.5
COc1cc(/C=c2\sc3nc4ccccc4n3c2=O)cc(Cl)c1OCCOc1ccc(Br)cc1 | -2.9
CC1CN(CC(O)COc2ccc3ccccc3c2)CC(C)O1 (configuration not stated) | 0.2

Structure (SMILES) | displacement [%]
CCCc1c(C)nc2c(Cl)cccc2c1SCC(=O)O | -1.7
CSc1nc2sc3c(c2c(=O)[nH]1)CCCC3 | 6.2
COc1ccc2c(c1OC)C(=O)OC2Nc1cccc(F)c1 (configuration not stated) | -0.4
COc1cc(OC)c(OC)cc1CN1CCN(Cc2cc(OC)c(OC)cc2Br)CC1 | 1.2
O=C(Nc1ccc(Cl)c(-c2nc3ccccc3o2)c1)c1cccc(F)c1 | -5.1
COc1cc(Br)cc(/C=C(\C#N)C(=O)NC2CCCCC2)c1O | -5.3
Cc1ccc(N2C(=O)C(=O)/C(=C(/O)c3ccccc3)C2c2ccc(O)cc2)cc1Cl (configuration not stated) | -3.5
CCOC(=O)C1=C(C)NC(=O)CC1c1cc2c(cc1Br)OCO2 (configuration not stated) | -6.4
O=c1[nH]c(=O)n(-c2cccc(Cl)c2)c(O)c1C=NCCCn1ccnc1 | 142
CCOC(=O)C1=CN(c2ccc(OCC)cc2)C=C(C(=O)OCC)C1c1ccccc1F | -12.6
Cc1nc([N+](=O)[O-])cn1-c1cccc(O)c1 | 3
Cc1c(O)ccc2c3c(c(=O)oc12)CCC3 | 12.3
CC(C)CC(NC(c1ccccc1)(c1ccccc1)c1ccccc1)C(=O)O (configuration not stated) | 8.9
CCOc1ccc(N2C(=O)S/C(=C\c3ccc(C)o3)C2=O)cc1 | 108
Cc1cc2[nH]c(=O)cc(-c3ccccc3)n2n1 | -5.3
Cc1ccc2c(c1)NC(c1ccc(C)o1)C1=C(CC(C)(C)CC1=O)N2 (configuration not stated) | 88.5
COc1ccc(N2C(=O)NC(=O)/C(=C/c3ccc(-c4ccc(C(=O)O)cc4)o3)C2=O)cc1 | -10.9
O=C(N/N=C/c1cccnc1)c1cc(-c2ccc3ccccc3c2)n[nH]1 | -3.8
O=c1c2c(nc3cc(-c4cccs4)[nH]n13)CCS2 | 75.8
CN(C)/C=C1\N=C(c2ccccc2Br)OC1=O | -1.7
COc1ccc(/C=C2/Sc3ccccc3C2=O)cc1Br | 116
Cc1cc([N+](=O)[O-])ccc1-c1ccc(C(=O)Nc2ccc(-c3nc4ccccc4o3)c(O)c2)o1 | 10.8

Structure (SMILES) | displacement [%]
O=c1c(-c2ccccc2)coc2cc(OCc3ccccc3Cl)ccc12 | 20.7
CC(NC(=O)COc1ccc(C=C2C(=O)NC(=O)NC2=O)cc1)c1ccccc1 (configuration not stated) | 7.3
COCCOC(=O)c1c(C)oc2ccc(OCc3c(F)cccc3Cl)cc12 | 6.9
COc1ccc(N2C(=O)/C(=C\c3cc(OC)ccc3OC)SC2=S)cc1 | 28.3
Cc1[nH]c(=O)c(C(=O)/C=C/c2cccs2)c2c1CCCC2 | 119
CCOc1ccc(NC2=C(Cl)C(=O)N(c3ccc(Br)cc3)C2=O)cc1 | -4.8
CCNC(=O)C(=O)Nc1ccc(OCC)cc1 | 7.5
O=C1/C(=C/c2ccc(Br)cc2)SC(=S)N1Cc1ccco1 | 104
Cc1cccc(-c2nc3ccccc3[nH]2)c1 | 10.9
CCCCOc1ccccc1NC(=O)C(c1ccccc1)c1ccccc1 | -16.9
Nc1ncc(-c2ccc([N+](=O)[O-])cc2)cn1 | -4.1
CCn1c(O)c(/C=N/N=C/c2ccccc2)c2ccc(C3=NNC(=O)CC3)cc21 | 119
O=C(Nc1ccc(-c2nc3ccccc3s2)c(O)c1)c1ccc(-c2cccc([N+](=O)[O-])c2)o1 | 6.1
CCOC(=O)C1=C(C)N=c2s/c(=C\c3ccccc3)c(=O)n2C1c1ccc(Cl)cc1 (configuration not stated) | 3.8
Cc1ccc(/C=C/C(=O)Nc2ccc(C)c([N+](=O)[O-])c2)o1 | 62
COc1ccc(OC)c(C2NC(=S)NC(C)=C2C(=O)OCCc2ccccc2)c1 (configuration not stated) | 3.9
Cc1ccc([N+](=O)[O-])cc1NC(=O)CC1Sc2ccccc2NC1=O (configuration not stated) | 3.4
O=C1/C(=C/c2ccc(-c3cc(Cl)ccc3Cl)o2)SC(=S)N1Cc1ccco1 | 14.1
C/C(=N\NC(=O)COc1ccc(Cl)cc1Cl)c1cccnc1 | 1.9
